The results in this text go back to ChEMBL document CHEMBL1961873, “Compounds: GSK PKIS; Assays: Nanosyn kinase panel” (2012).

The target in assay [1] is T1, Ephrin type-B receptor 2 (Homo sapiens) (UniProt P29323).
T1 sequence (whole entry): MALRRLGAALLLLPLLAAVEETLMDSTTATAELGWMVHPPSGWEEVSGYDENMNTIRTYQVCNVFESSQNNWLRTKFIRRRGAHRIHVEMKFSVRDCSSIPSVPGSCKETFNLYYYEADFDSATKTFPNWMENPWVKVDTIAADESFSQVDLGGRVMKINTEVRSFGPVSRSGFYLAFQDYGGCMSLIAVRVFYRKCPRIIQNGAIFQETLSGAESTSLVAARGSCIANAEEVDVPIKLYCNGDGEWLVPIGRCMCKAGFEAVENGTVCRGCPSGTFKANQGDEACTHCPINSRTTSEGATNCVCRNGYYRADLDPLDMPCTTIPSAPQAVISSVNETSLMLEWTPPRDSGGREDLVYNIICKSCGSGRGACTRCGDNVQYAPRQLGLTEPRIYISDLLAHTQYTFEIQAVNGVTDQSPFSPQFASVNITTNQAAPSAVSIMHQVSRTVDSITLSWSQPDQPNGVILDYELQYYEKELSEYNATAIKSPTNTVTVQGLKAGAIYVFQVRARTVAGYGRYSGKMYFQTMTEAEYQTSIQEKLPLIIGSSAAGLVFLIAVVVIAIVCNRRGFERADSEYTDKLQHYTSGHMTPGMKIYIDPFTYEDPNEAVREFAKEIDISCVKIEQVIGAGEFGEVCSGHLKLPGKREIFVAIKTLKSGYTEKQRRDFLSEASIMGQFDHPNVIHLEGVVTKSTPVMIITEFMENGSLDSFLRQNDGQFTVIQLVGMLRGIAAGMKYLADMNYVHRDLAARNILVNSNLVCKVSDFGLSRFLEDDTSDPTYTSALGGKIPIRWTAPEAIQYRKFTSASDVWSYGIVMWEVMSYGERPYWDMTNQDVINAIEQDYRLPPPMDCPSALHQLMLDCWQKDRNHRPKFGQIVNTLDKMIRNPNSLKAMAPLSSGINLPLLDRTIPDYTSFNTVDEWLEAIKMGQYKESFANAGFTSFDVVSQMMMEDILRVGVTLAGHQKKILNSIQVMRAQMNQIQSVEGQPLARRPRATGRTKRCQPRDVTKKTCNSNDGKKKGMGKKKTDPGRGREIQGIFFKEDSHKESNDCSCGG
Conditions: at 1 µM.

For assay [2], the target named is T2, Ephrin type-B receptor 3 (Homo sapiens) (UniProt P54753).
T2 sequence (whole entry): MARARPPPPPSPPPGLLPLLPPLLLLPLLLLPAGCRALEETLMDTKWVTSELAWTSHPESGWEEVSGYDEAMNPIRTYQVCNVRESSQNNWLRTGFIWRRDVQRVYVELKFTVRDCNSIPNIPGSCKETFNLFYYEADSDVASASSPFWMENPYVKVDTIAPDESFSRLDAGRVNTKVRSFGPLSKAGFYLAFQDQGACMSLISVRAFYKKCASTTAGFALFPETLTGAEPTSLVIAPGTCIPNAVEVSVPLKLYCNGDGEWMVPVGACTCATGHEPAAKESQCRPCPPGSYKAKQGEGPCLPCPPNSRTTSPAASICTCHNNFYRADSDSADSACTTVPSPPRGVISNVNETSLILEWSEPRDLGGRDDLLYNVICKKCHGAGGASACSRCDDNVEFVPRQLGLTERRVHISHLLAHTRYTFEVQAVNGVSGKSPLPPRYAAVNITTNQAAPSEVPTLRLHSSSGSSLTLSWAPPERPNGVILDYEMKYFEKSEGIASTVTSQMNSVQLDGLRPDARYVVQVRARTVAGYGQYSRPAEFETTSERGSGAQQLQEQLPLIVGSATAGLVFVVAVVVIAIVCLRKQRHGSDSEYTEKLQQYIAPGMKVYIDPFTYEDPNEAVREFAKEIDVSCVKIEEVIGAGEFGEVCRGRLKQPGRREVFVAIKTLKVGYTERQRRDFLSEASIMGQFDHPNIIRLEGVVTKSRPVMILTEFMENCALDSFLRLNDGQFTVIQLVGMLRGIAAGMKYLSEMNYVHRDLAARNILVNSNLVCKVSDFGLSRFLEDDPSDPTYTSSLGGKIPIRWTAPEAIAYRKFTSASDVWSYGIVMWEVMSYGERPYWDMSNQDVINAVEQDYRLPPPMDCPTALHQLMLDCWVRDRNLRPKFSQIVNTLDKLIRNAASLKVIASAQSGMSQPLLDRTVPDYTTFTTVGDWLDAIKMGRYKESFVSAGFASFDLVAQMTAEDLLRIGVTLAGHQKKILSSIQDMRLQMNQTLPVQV
Conditions: at 0.1 µM.

Assay [3] concerns the target T2, Ephrin type-B receptor 3 (Homo sapiens). Conditions: at 1 µM.
The target of assay [4] is T3, Ephrin type-B receptor 4 (Homo sapiens) (UniProt P54760).
T3 sequence (whole entry): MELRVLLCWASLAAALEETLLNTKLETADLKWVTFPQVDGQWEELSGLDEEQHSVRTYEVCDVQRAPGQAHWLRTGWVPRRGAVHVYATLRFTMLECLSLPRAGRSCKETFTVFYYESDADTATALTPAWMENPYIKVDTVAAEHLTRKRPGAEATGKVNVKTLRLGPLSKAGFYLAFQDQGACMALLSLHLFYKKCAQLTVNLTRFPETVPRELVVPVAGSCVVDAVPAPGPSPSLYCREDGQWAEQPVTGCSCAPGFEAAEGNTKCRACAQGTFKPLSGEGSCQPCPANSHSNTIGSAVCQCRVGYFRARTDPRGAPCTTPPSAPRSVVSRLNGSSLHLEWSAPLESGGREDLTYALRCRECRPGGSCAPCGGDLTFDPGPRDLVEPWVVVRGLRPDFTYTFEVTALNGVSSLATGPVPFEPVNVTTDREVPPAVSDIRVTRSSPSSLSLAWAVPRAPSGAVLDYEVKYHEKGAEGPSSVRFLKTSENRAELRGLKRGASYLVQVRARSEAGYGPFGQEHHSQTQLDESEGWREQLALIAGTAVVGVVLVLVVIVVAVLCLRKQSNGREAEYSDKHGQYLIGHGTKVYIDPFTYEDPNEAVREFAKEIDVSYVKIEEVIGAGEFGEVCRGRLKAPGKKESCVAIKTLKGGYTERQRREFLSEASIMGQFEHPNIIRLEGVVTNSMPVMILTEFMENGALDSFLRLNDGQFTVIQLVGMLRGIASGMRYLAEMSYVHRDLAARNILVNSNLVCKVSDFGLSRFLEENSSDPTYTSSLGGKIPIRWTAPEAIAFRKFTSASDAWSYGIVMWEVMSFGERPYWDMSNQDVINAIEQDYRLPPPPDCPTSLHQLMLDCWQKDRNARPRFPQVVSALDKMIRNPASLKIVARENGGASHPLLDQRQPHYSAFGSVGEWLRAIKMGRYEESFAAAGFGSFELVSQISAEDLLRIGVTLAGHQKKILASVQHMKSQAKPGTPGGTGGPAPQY
Conditions: at 0.1 µM.

Assay [5] addresses T3, Ephrin type-B receptor 4 (Homo sapiens). Particulars: at 1 µM.
The target in assay [6] is Receptor tyrosine-protein kinase erbB-2 (Homo sapiens) (UniProt P04626). Conditions: at 0.1 µM.
For assay [7] the target is unchanged. Conditions: at 1 µM.
The target in assay [8] is Receptor tyrosine-protein kinase erbB-4 (Homo sapiens) (UniProt Q15303). Conditions: at 0.1 µM.
Assay [9] has the same target. Particulars: at 1 µM.
Assay [10] deals with Tyrosine-protein kinase Fer (Homo sapiens) (UniProt P16591). Particulars: at 0.1 µM.
Assay [11] has the same target. Particulars: at 1 µM.
The target in assay [12] is Tyrosine-protein kinase Fes/Fps (Homo sapiens) (UniProt P07332). Particulars: at 0.1 µM.
For assay [13] the target is unchanged. Particulars: at 1 µM.
The target in assay [14] is Fibroblast growth factor receptor 1 (Homo sapiens) (UniProt P11362). Conditions: at 0.1 µM.
Assay [15] has the same target. Particulars: at 1 µM.
Assay [16] addresses Fibroblast growth factor receptor 2 (Homo sapiens) (UniProt P21802). Particulars: at 0.1 µM.
The target is the same in assay [17]. Conditions: at 1 µM.
The target of assay [18] is Fibroblast growth factor receptor 3 (Homo sapiens) (UniProt P22607). Particulars: at 0.1 µM.
For assay [19] the target is unchanged. Conditions: at 1 µM.
The target in assay [20] is Fibroblast growth factor receptor 4 (Homo sapiens) (UniProt P22455). Particulars: at 0.1 µM.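 Further: values are mean percent inhibition of FGFR4.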
Fibroblast growth factor receptor 4 (Homo sapiens), sequence (P22455 22-802 limits assumed): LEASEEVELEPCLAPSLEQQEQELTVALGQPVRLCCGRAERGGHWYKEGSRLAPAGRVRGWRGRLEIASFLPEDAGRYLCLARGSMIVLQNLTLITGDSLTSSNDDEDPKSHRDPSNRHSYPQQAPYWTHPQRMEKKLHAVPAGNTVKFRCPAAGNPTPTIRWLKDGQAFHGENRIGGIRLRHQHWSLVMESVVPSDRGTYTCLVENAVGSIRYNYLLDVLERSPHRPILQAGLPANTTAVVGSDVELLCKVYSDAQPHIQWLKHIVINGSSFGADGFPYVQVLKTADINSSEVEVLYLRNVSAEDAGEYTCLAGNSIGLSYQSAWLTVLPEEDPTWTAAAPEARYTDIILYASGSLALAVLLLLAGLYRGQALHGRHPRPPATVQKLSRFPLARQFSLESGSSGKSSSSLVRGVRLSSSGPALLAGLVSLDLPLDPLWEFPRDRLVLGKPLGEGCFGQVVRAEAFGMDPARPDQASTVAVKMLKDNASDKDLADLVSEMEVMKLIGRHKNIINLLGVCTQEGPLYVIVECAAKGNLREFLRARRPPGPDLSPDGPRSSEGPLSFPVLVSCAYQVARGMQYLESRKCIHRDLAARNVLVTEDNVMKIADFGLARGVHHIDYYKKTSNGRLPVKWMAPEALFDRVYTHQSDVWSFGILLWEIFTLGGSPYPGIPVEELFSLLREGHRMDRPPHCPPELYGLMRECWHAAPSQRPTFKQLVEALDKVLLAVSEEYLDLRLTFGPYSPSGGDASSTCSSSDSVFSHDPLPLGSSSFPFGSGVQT

Tyrosine-protein kinase Fer (Homo sapiens), sequence (P16591 whole entry, looked up): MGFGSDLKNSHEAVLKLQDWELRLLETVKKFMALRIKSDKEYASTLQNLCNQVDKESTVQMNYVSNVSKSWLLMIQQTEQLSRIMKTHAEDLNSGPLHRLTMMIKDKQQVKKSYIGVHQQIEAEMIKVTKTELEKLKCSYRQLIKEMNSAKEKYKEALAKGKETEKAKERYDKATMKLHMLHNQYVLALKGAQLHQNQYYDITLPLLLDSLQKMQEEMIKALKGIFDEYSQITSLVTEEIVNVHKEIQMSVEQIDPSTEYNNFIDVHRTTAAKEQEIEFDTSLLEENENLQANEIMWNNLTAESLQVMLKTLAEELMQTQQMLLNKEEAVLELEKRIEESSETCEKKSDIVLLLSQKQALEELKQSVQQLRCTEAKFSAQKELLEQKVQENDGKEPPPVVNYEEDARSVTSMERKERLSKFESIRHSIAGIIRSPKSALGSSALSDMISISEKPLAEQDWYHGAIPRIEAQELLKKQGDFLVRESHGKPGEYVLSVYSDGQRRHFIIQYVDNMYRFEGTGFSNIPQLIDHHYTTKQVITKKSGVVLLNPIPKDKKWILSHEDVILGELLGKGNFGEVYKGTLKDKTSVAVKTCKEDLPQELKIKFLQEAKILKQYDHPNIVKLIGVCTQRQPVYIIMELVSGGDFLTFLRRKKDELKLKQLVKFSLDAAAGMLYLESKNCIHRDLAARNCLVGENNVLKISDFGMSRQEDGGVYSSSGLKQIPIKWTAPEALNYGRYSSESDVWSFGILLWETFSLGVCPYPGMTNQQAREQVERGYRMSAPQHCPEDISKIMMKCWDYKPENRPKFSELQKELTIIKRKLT
Fibroblast growth factor receptor 1 (Homo sapiens), sequence (P11362 22-822 limits assumed): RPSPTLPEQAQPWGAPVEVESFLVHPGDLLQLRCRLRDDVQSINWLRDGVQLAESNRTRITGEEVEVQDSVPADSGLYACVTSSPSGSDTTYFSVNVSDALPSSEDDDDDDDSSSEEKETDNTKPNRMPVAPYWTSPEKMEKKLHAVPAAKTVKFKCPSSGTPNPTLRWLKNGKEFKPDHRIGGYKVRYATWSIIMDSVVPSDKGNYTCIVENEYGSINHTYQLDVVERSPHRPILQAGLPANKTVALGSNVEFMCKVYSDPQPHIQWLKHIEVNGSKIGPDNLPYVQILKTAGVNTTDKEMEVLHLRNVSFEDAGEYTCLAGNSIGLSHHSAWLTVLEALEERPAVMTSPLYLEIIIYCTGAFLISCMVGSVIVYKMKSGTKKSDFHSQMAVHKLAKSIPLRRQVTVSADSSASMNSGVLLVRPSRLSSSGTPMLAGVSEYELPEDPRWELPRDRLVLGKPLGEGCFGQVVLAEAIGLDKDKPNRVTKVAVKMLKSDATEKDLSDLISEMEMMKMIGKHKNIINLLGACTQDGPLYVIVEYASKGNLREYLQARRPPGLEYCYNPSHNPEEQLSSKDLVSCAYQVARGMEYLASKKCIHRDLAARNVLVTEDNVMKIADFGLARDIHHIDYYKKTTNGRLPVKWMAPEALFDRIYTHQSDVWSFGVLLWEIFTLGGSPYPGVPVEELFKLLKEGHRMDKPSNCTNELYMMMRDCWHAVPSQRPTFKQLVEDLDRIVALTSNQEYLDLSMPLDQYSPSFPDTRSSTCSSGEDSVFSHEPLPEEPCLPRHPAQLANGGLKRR
Fibroblast growth factor receptor 2 (Homo sapiens), sequence (P21802 22-821 limits assumed): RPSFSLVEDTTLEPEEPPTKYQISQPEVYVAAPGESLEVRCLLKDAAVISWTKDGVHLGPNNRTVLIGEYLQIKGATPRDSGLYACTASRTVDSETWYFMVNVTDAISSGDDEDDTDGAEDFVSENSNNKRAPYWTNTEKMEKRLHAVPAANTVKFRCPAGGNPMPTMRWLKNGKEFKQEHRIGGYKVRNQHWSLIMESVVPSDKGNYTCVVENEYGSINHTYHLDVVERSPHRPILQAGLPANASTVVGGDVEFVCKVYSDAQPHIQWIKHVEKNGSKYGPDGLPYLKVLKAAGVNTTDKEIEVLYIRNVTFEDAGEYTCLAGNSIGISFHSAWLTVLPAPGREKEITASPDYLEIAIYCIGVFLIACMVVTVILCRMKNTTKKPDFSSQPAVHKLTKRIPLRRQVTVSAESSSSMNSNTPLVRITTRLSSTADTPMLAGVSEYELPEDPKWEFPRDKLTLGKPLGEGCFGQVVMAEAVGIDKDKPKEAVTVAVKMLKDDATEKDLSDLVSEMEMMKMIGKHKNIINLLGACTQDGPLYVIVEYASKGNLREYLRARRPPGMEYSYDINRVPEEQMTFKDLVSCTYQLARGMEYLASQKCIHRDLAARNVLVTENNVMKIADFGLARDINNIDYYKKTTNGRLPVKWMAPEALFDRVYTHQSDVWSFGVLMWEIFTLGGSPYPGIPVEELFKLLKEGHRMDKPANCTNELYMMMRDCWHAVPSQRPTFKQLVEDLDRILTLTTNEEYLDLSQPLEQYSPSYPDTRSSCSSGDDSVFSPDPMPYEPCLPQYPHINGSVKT
Fibroblast growth factor receptor 3 (Homo sapiens), sequence (P22607 23-806 limits assumed): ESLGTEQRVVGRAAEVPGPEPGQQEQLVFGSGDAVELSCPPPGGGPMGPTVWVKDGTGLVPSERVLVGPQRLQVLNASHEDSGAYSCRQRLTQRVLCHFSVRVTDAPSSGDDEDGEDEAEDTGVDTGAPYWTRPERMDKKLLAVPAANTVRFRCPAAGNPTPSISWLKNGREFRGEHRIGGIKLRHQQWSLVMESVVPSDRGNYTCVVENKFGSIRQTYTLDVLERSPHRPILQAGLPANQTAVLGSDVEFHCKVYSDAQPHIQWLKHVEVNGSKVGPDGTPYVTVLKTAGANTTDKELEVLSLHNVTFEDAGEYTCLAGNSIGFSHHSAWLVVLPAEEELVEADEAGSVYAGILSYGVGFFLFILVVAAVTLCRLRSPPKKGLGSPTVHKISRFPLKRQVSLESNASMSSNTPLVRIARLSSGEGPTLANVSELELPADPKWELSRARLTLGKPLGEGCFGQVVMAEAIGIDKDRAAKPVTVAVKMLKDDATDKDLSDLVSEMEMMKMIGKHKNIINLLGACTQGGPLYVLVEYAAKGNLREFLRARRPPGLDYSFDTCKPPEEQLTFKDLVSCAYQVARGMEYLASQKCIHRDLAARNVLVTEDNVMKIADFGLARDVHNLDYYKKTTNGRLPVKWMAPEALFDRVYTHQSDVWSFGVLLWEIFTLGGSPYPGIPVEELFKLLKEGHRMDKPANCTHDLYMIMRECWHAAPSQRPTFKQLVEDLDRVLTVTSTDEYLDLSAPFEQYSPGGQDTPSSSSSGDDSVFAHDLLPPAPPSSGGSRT
Tyrosine-protein kinase Fes/Fps (Homo sapiens), sequence (P07332 whole entry): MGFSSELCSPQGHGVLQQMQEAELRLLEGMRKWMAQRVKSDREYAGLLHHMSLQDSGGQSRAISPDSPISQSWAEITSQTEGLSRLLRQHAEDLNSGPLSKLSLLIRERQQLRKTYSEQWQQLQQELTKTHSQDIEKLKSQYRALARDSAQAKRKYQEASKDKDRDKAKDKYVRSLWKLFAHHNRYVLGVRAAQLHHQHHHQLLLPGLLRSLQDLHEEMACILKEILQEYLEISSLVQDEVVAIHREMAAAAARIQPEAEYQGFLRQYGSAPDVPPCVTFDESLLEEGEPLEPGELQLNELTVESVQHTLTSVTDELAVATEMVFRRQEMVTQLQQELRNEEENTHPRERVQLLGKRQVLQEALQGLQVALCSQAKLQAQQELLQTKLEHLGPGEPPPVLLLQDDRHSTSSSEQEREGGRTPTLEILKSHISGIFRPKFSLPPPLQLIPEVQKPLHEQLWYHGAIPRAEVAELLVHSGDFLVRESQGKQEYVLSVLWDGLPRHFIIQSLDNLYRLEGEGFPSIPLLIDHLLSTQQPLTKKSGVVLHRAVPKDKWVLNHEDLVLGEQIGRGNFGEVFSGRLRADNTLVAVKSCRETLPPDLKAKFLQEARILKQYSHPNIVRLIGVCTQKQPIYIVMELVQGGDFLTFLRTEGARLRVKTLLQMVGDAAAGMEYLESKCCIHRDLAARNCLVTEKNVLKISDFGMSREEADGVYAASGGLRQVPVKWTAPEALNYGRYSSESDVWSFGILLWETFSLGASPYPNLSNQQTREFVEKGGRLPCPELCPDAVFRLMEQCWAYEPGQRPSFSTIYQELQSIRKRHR

`COc1ccc(-c2cc(-c3c[nH]nc3-c3ccccn3)ccn2)cc1`: the inhibition in assay [1] was found to be 10.2%; in assay [2], 4.76%; in assay [3], 2.2%; in assay [4], 2.71%; in assay [5], 2.68%; in [6], 2.88%. For the same compound, the inhibition was determined as 6.13% in assay [7]; 9.37% in assay [8]; 10.6% in assay [9]; 3.16% in assay [10]; 7.83% in [11]; 3.39% in assay [12]. Further, the inhibition in assay [13] is 3.93%; in assay [14], 1.12%; in [15], -0.51%; in assay [16], 1.91%; in [17] it was 4.55%; in [18], 8.17%. For the same compound, the inhibition in assay [19] is 5.23%; in assay [20], -2.23%.
On to `CCn1c(-c2nonc2N)nc2c(C#CC(C)(C)O)ncc(OC3CCNCC3)c21`, for which the inhibition is 4.11% in assay [1]; 3.01% in assay [2]; 4.06% in assay [3]; 1.92% in assay [4]; 1.63% in assay [5]; 5.64% in assay [6]. Moreover, the inhibition is 3.93% in assay [7]; 5.65% in [8]; 10.3% in assay [9]; -0.68% in [10]; 3.91% in assay [11]; 2.9% in assay [12]. The inhibition in assay [13] is 5.88%; in assay [14], 1.54%; in assay [15] it was -4.66%; in assay [16], 9.23%; in assay [17] it was 11.4%; in assay [18] it was 7.92%. Besides, the values for the inhibition in [19] and in [20] were 2.73% and 6.43%, respectively.
For the compound `COc1cc(/C=N/Nc2ncnc3[nH]ncc23)ccc1O`, the inhibition in assay [1] came to 38.7%; in assay [2], 3.99%; in assay [3] it was 5.19%; in assay [4], 5.34%; in [5], 20.9%; in assay [6] it was 2.03%. Also, the inhibition in assay [7] was 4.08%; in assay [8], 13.4%; in [9] it was 21.1%; in [10] it was 3.03%; in assay [11] it was 14.3%; in [12], 2.22%. For the same compound, the inhibition in assay [13] came out at 7.19%; in assay [14], 1.55%; in assay [15] it was 7.94%; in [16] it was 4.76%; in assay [17], 16.9%; in assay [18], 5.91%. Besides, the figures for the inhibition in assay [19] and in assay [20] were 19% and -1.95%, respectively.
With `N#Cc1c(NC(=O)c2ccc(F)cc2)sc2c1CCCC2`, the inhibition in assay [1] is 5.96%; in assay [2] it was 2.46%; in assay [3], 3.74%; in [4], -0.69%; in [5] it was 0.04%; in [6] it was -0.32%. Moreover, the inhibition in assay [7] is -0.51%; in [8], 5.37%; in assay [9], 7.46%; in assay [10], 0.75%; in [11] it was 0.95%; in assay [12] it was 0.56%. Moreover, the inhibition came to 1.22% in assay [13]; 1.48% in assay [14]; 2.08% in [15]; 1.6% in [16]; 3.48% in [17]; 1.58% in [18]. In addition, the inhibition was 2.77% in assay [19] and 0.23% in [20].
For `Fc1ccc(-c2cc(-c3c[nH]nc3-c3ccccn3)ccn2)cc1`, the inhibition stood at 10.6% in assay [1]; 7.2% in [2]; 4.44% in [3]; 3.71% in assay [4]; 0.96% in assay [5]; 4.82% in [6]. Further, the inhibition is 6.84% in assay [7]; 8.5% in assay [8]; 12.7% in [9]; 4.53% in assay [10]; 5.23% in assay [11]; 2.57% in [12]. Also, the inhibition came out at 3.31% in [13]; 6.18% in assay [14]; 6.81% in [15]; 5.36% in [16]; 5.13% in [17]; 4.33% in assay [18]. Further, in [20], the inhibition is -0.17%.
On to `CCn1c(-c2nonc2N)nc2c(C#CC(C)(C)O)nc(OC[C@H](N)c3ccccc3)cc21`, for which the inhibition in assay [1] worked out at 0.23%; in assay [2], 0.72%; in assay [3] it was 1.06%; in [4], 1.68%; in assay [5], 1.24%; in [6], 0.79%. Moreover, the inhibition worked out at 3.43% in [7]; 6.48% in assay [8]; 28.9% in assay [9]; 2.98% in [10]; 7.41% in [11]; 4.38% in assay [12]. Besides, the inhibition was 7.88% in [13]; 4.14% in assay [14]; 2.91% in [15]; 4.95% in assay [16]; 4.18% in assay [17]; 9.04% in assay [18]. The inhibition in assay [19] is 3.32%; in assay [20] it was 3.89%.

One may read the inhibition as the relative decrease from the control value, in per cent.
